Screens as filed in PubChem BioAssay.
KCNQ2 enhance: potentiators of rat KCNQ2 potassium channel. CHO-K1 KCNQ2, FluxOR thallium flux fluorescence; hits give high values. hit rate 0.54% among 310,000. B-score at 10 µM;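 active means fluorescence ratio B-score at least 3 SD of library B-scores, with initial fluorescence B-score within 3 of them, cut at about 5.3 in these data; same plate scores as AID 2156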;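 further: B-score of peak minus minimum over baseline fluorescence ratio after K+ and Tl+ stimulus; positive B-score means potentiation of KCNQ2 with more thallium influx and brighter signal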
Target sequence (O88943 whole entry, looked up): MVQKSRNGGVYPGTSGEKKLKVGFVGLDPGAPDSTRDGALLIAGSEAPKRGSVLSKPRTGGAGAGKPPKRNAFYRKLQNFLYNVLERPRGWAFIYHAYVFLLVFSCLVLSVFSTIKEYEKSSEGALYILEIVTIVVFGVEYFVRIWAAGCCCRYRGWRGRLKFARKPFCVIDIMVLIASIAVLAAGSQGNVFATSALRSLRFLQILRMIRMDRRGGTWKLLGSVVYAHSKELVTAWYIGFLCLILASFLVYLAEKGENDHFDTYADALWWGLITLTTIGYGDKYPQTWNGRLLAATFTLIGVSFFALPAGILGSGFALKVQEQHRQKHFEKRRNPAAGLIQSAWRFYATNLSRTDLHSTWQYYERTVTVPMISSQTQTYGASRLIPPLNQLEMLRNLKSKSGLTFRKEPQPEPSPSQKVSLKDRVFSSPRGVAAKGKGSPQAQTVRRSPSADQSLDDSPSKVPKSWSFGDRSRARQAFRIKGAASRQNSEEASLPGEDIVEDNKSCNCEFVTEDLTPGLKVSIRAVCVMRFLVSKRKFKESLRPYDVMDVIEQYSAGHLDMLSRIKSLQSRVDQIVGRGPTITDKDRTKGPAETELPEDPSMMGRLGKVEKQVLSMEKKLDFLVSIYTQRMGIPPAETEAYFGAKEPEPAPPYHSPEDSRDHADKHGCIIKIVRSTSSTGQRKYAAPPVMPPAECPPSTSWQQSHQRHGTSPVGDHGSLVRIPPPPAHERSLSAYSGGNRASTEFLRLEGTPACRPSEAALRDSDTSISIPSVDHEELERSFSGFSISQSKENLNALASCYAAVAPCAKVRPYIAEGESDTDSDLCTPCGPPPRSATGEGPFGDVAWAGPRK
KCNQ2 block: rat KCNQ2 potassium channel inhibitors, primary screen, cell-based, CHO-K1, FluxOR thallium flux, B-score. hit rate 1.1% among 310,000. B-score at 10 µM. AID 2156, 2009. 20 min; hits give low values. Potassium voltage-gated channel subfamily KQT member 2 (Rattus norvegicus), O88943;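 active means fluorescence ratio B-score at most minus 3 library SDs, with starting brightness B-score within 2 library SDs, cut at about -5.5 in these data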
* = called active by the depositor; i = inactive; nt = no result shown. Most compounds without a hit are left out; they make up all but 1.6% or so of the library.

SMILES	KCNQ2 enhance	KCNQ2 block
O=C(NC(Cc1c[nH]c2ccccc12)C(=O)N/N=C/c1cccc2ccccc12)c1cccs1 (stereo not drawn)	-8.1	-8.1*
COc1ccc(CCNCC(O)COc2cccc(Br)c2)cc1OC (stereo not drawn)	nt	i
C(=N\NC(=Nc1ccccc1)c1ccccn1)/c1ccccn1	nt	i
CN(C(=O)Cc1c(C(=O)O)n(C)c2ccccc12)c1cccc(C(F)(F)F)c1	0.2	i
COc1ccc(C)cc1NC(=O)CNC(c1ccccc1)c1ccc(C)cc1 (stereo not drawn)	nt	i
C=CCn1c(-c2csc(-c3ccccc3)n2)n[nH]c1=S	0.16	i
O=C(N/N=C\c1ccco1)Nc1cccc(Cl)c1	6*	i
CCCCC1(Cc2cccc([N+](=O)[O-])c2)C(=O)N(c2ccccc2)N(c2ccccc2)C1=O	-6.9	-6.9*
COc1ccc2c(c1)C(C)CC(C)(C)N2C(=O)Nc1ccccc1 (stereo not drawn)	nt	i
COc1ccc(NC(=O)C(OC)c2ccccc2)cc1Cl (stereo not drawn)	2.5	i
O=C1NC[C@@H](Cc2cccc3ccccc23)N(CCCCC2CCCCC2)C1=O	2.6	i
CC1(C)CC(=O)C(=Cc2cn(CCC#N)nc2-c2ccc(Cl)cc2)C(=O)C1	3.8	i
COc1ccc(C(=O)Nc2cccc(C)c2)cc1S(=O)(=O)N1CCOCC1	0.04	i
O=C(NCc1ccccn1)c1cccc(NS(=O)(=O)c2cccc(F)c2)c1	0.29	i
COc1cccc(CNc2cccc3cccnc23)c1O	nt	i
Nc1ccc2nc(-c3ccc(Cl)cc3)[nH]c2c1	0.01	i
O=C(/C=C/c1ccco1)NC(=S)Nc1ccccc1N1CCCC1	nt	i
C[C@@H](C(=O)NCCc1ccccc1)N1C(=O)N2CCc3c([nH]c4ccccc34)[C@@]2(C)C1=O	-9.1	-9.1*
O=C1CN(c2ccccc2)C(=S)N1C(=O)c1ccc(Br)cc1	-5.8	-5.8*
O=C(NCc1ccc(-n2cccc2)cc1)c1cccc(F)c1	nt	i
Cc1ccc(C)c(Nc2nn3c(=O)c4ccc(C(=O)NCc5cccnc5)cc4nc3s2)c1	0.89	i
CCOc1ccc(S(=O)(=O)N2CCC(C(=O)NC3CC3)CC2)cc1Cl	0.74	i
CC(C)(O)c1ccccc1CC[C@@H](SCC1(CC(=O)O)CC1)c1cccc(/C=C/c2ccc3ccc(Cl)cc3n2)c1	-6.4	-6.4*
C[C@@H](C(=O)NCCc1ccccc1F)N1C(=O)N2CCc3c([nH]c4ccccc34)[C@@]2(C)C1=O	nt	i
CC1=CC(C)(C)NC(=S)N1c1ccc(C)c(C)c1	0.02	i
SMILES	KCNQ2 enhance	KCNQ2 block
O=C(Nc1cc(C(F)(F)F)ccc1N1CCOCC1)C1Cc2ccccc2CN1C(=O)c1ccco1 (stereo not drawn)	-6.5	-6.5*
COc1ccc(-c2nc3cccc(C)n3c2NCc2ccco2)cc1OC	-6	-6*
COc1cccc(CC2(CO)CCCN(Cc3cc(F)ccc3-n3cccn3)C2)c1 (stereo not drawn)	nt	i
COCCN(C(=O)COC(=O)COc1ccc(Cl)c(C)c1)c1c(N)n(Cc2ccccc2)c(=O)[nH]c1=O	nt	i
O=[N+]([O-])c1cc2c(cc1C=Nc1ccccc1)OCO2	nt	i
Cc1ccccc1NC(=O)OCCN1CCN(Cc2ccccc2)CCC1=O	-6.3	-6.3*
Clc1ccc(OCCOCCN2CCc3ccccc3C2)c(Cl)c1	nt	i
CC(C)C1OC2c3cccc4cccc(c34)C2N1c1ccccc1 (stereo not drawn)	-5.7	-5.7*
O=C(Nc1nnc(-c2ccc(F)cc2)o1)c1cc(Cl)sc1Cl	16*	i
Cc1cccc(/C(N)=N/OC(=O)c2cccc3ccccc23)c1	-5.7	-5.7*
O=C(CCC(=O)N1CCCCC1)Nc1ccc(Cl)c(Cl)c1	nt	i
O=C(CCn1cnnn1)N1CCCC(Nc2ccc(F)cc2)C1 (stereo not drawn)	1.5	i
Cc1ccccc1N(CC(=O)N1CCCCCC1)S(C)(=O)=O	nt	i
CCCCNC(=O)N(O)C1N(CCCC)C(=O)N(CC(=O)OC)C1(C)C (stereo not drawn)	0.07	i
Cc1ccc(NC(=O)CSc2nc3ccccc3c(=O)n2CCCN2CCCCC2)cc1Cl	-7.9	-7.9*
Cc1cccc(C(=O)N(c2ccccn2)C(C)c2ccco2)c1 (stereo not drawn)	nt	i
Cc1cccc(/C=C/c2onc(C)c2S(=O)(=O)N2CCC(C(=O)N3CCCCCC3)CC2)c1	-6	-6*
CC(C)N(C(=O)CSc1nc2ccccc2n1-c1ccccc1)C(C)C	-6	-6*
N#CCc1ccc(Oc2ncccn2)cc1	nt	i
O=c1[nH]c(C2CCCN(S(=O)(=O)c3ccccc3)C2)nc2c1nnn2Cc1ccc(OC(F)(F)F)cc1 (stereo not drawn)	0.06	i
Cc1cnc(C(=O)OC(C(=O)c2c[nH]c3ccccc23)c2ccccc2)cn1 (stereo not drawn)	nt	i
O=C(O)CCC(=O)N1CCN(c2cccc(Cl)c2)CC1	0.8	i
Cc1ccc(S(=O)(=O)C(C)C(=O)c2ccc3c(c2)OCCO3)cc1 (stereo not drawn)	1.3	i
Cc1ccc(C(=O)Nc2ccc3c(c2)CCC3)cc1	0.92	i
COc1ccccc1/C=C(/CC(=O)NCc1ccc(F)cc1)c1nc2ccccc2s1	-6.8	-6.8*
SMILES	KCNQ2 enhance	KCNQ2 block
Cc1ccc2c(c1)N(C(=O)CCC(=O)N1CCN(c3cccc(C)c3C)CC1)CCO2	-5.7	-5.7*
CC(C)C(c1nnnn1C1CCCCC1)N1CCc2ccccc21 (stereo not drawn)	nt	i
O=C(Nc1ccccc1)NC1CCCCC1	0.04	i
CCc1nc(NC(=O)c2sc(C)nc2C)sc1C(=O)OC	0.79	i
COc1ccc(Cn2nnnc2C(c2cc3cc(C)cc(C)c3[nH]c2=O)N2CCOCC2)cc1 (stereo not drawn)	-6.7	-6.7*
Cc1c(C(=O)N(C)Cc2ccc(OC(F)F)cc2)oc2ccccc12	nt	i
CC(C)C[C@H]1CN=C(Nc2ccccc2)N1CCCC1CCCC1	nt	i
C[C@H]1COC2=C1C(=O)C(=O)c1c2ccc2c1CCCC2(C)C	-6.2	-6.2*
Cc1ccc(OCc2ccc(C(=O)NN)o2)cc1C	nt	i
Cc1cc(-n2c(C)cc(C(=O)CSc3nnnn3-c3ccccc3)c2C)no1	3	i
CC(O)CNc1nc2sc3c(c2c(=O)n1Cc1ccco1)CCCCC3 (stereo not drawn)	1	i
CCCn1c(=O)c(C(=O)NCCc2ccc(Cl)cc2)c(O)c2ccccc21	-5.6	-5.6*
CC(C)(C)N(Cc1ccccc1)C(=O)CCc1ccccc1	-6.6	-6.6*
COc1ccc(CN2CC(C(=O)NCCCN3CCCCC3)CC2=O)cc1 (stereo not drawn)	nt	i
Cc1cc(/C=N/NC(=O)c2ccc(O)cc2)c(C)n1CC(C)C	nt	i
O=c1c2ccccc2nc(-c2ccc(F)cc2)n1NCc1ccccc1O	nt	i
CS(=O)(=O)N1CCC(Oc2ccccc2C(=O)N2CCNC(=O)C2)CC1	0.77	i
CCOC(=O)CC(=O)c1sc2c(c1N)c(=O)[nH]c(=O)n2-c1ccc(OC)cc1	0.82	i
CO/N=C/C(=N\Nc1cc(OC)cc(OC)c1)C(=O)c1ccccc1	-5.8	-5.8*
